Growth data for 9 compounds are collected here from PubChem BioAssay (NCI).

Structures are written as SMILES. This is part of a sample that, as a whole, favours compounds with a hit. Of some 83,000 tested, about 20% had one in any assay.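 The test compound was applied at a single concentration to cells in 96-well plates for 48 hours, and percent growth was recorded.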 Values without a mark were called inactive. Active and inactive are the calls of the source. How the source made its calls: active means growth percent below 10; inactive means the rest.

Among the test systems are SR leukemia; RPMI-8226 leukemia; OVCAR-8 ovarian; OVCAR-5 ovarian; OVCAR-4 ovarian; SK-OV-3 ovarian; IGROV1 ovarian; OVCAR-3 ovarian; HS 578T breast; NCI/ADR-RES ovarian; T-47D breast; BT-549 breast; MDA-MB-435 melanoma; SW-620 colon; MCF7 breast; HCT-116 colon; HCC-2998 colon; KM12 colon.
Holding throughout (experiment): NCI-60 one-dose screen, 48 h (100 = growth as untreated, 0 = no growth, -100 = all killed)
Settings in all cases: 10 µM unless noted

Take `O=C(CNc1c(Cl)cccc1Cl)Nc1ccc(-c2nc3ccccc3s2)cc1`: the growth in the experiment on SR leukemia is 10.7%; in the experiment with RPMI-8226 leukemia it was 59.8%; in the experiment with OVCAR-8 ovarian it was 66.7%; with OVCAR-5 ovarian, 110%; in the experiment on OVCAR-4 ovarian, 17.5%; in the experiment with SK-OV-3 ovarian, 97.8%. The growth was 49.3% in the experiment on IGROV1 ovarian; 54.4% in the experiment with OVCAR-3 ovarian; 87.2% in the experiment with HS 578T breast; 64% in the experiment with NCI/ADR-RES ovarian; -19% (active) in the experiment on T-47D breast; 22% in the experiment with BT-549 breast. In addition, the growth was 67.9% in the experiment on MDA-MB-435 melanoma; 35.3% in the experiment on SW-620 colon; 14.6% in the experiment with MCF7 breast; 29.9% in the experiment on HCT-116 colon; 35.6% with HCC-2998 colon; 91.3% in the experiment with KM12 colon.

As for `COc1cc(OC)c(C(=O)/C=C/c2ccc(C(F)(F)F)cc2)c(OC)c1`, the growth in the experiment with SR leukemia is 31.6%; with RPMI-8226 leukemia, 25.3%; in the experiment on OVCAR-8 ovarian, 40.3%; with OVCAR-5 ovarian, 105%; with OVCAR-4 ovarian, 56.5%; in the experiment with SK-OV-3 ovarian, 75.4%. The growth with IGROV1 ovarian was 52.1%; in the experiment on OVCAR-3 ovarian, 16.9%; in the experiment with HS 578T breast, 66.2%; in the experiment with NCI/ADR-RES ovarian it was 46.9%; in the experiment with T-47D breast it was 26.6%; in the experiment on BT-549 breast it was -3.68% (active). Further, the growth is 23.8% in the experiment with MDA-MB-435 melanoma; 9.97% (active) in the experiment on SW-620 colon; 20.4% in the experiment on HCT-116 colon; 85% with HCC-2998 colon; 36.6% in the experiment with KM12 colon.

Consider `O=c1oc2c([nH]c3ccc4ccccc4c32)c2ccccc12`, for which the growth was 102% in the experiment with SR leukemia; 103% in the experiment on RPMI-8226 leukemia; 104% in the experiment on OVCAR-8 ovarian; 112% with OVCAR-5 ovarian; 109% in the experiment on OVCAR-4 ovarian; 107% with SK-OV-3 ovarian. Further, the growth was 118% in the experiment on IGROV1 ovarian; 109% in the experiment on OVCAR-3 ovarian; 104% with HS 578T breast; 104% in the experiment on NCI/ADR-RES ovarian; 77.5% in the experiment with T-47D breast; 104% in the experiment with BT-549 breast. For the same compound, the growth with MDA-MB-435 melanoma was 105%; in the experiment with SW-620 colon it was 98.3%; in the experiment on MCF7 breast, 73.7%; in the experiment on HCT-116 colon it was 102%; in the experiment on KM12 colon, 106%.

Consider `Clc1ccc([I+]c2ccc(Cl)cc2Cl)c(Cl)c1`, for which the growth in the experiment with SR leukemia is 22.8%; in the experiment on RPMI-8226 leukemia, -25.7% (active); with OVCAR-8 ovarian it was -1.2% (active); with OVCAR-5 ovarian, -25.9% (active); in the experiment with OVCAR-4 ovarian, 0.221% (active); in the experiment with SK-OV-3 ovarian, 96.7%. The growth in the experiment on IGROV1 ovarian is 39.7%; with OVCAR-3 ovarian, -75.5% (active); with HS 578T breast, 79%; with NCI/ADR-RES ovarian, 79.4%; with T-47D breast it was -44.9% (active); in the experiment on BT-549 breast, 7.13% (active). The growth in the experiment with MDA-MB-435 melanoma is 82.2%; in the experiment with SW-620 colon, -43.4% (active); in the experiment with MCF7 breast, -30.9% (active); in the experiment on HCT-116 colon, -37.7% (active); with HCC-2998 colon it was 58.3%; with KM12 colon, 39.3%.

`Nc1nc(Cl)c2c(ncn2Cc2ccc(CCl)cc2)n1`: the growth is 83.2% in the experiment with SR leukemia; 33.8% in the experiment with RPMI-8226 leukemia; 49.4% with OVCAR-8 ovarian; 109% in the experiment on OVCAR-5 ovarian; 96.1% in the experiment on OVCAR-4 ovarian; 103% with SK-OV-3 ovarian. In addition, the growth with IGROV1 ovarian is 76.5%; with OVCAR-3 ovarian it was 68.3%; with HS 578T breast it was 94.1%; with NCI/ADR-RES ovarian, 98.4%; in the experiment with T-47D breast it was 90.2%; in the experiment with BT-549 breast it was 6.29% (active). Also, the growth in the experiment with MDA-MB-435 melanoma was 95.5%; in the experiment with SW-620 colon, 93.3%; in the experiment on MCF7 breast, 72.5%; in the experiment on HCT-116 colon, 94.2%; with KM12 colon, 94.3%.

Turning to `Cc1nc(Nc2cccnc2)sc1C(=O)/C=C/c1ccc(F)cc1`, the growth in the experiment on SR leukemia was 18.6%; in the experiment with RPMI-8226 leukemia, 1.5% (active); in the experiment on OVCAR-8 ovarian it was 21.8%; with OVCAR-5 ovarian, 56.4%; with OVCAR-4 ovarian, 63.8%; in the experiment on SK-OV-3 ovarian it was 71.6%. In addition, the growth with IGROV1 ovarian was 29.9%; in the experiment with OVCAR-3 ovarian, 5.9% (active); in the experiment on HS 578T breast, 96.4%; with NCI/ADR-RES ovarian, 38.4%; with T-47D breast it was 30.2%; in the experiment with BT-549 breast, 1.57% (active). The growth is 2.86% (active) in the experiment on MDA-MB-435 melanoma; 9.84% (active) in the experiment on SW-620 colon; 3.7% (active) in the experiment with HCT-116 colon; 83.4% in the experiment on HCC-2998 colon; 11.3% in the experiment with KM12 colon.

`CCCCNc1nnc(-c2cc(-c3cc4ccccc4o3)nn2-c2ccccc2)o1`: the growth in the experiment on SR leukemia is 76.5%; with RPMI-8226 leukemia, 77.9%; in the experiment with OVCAR-8 ovarian it was 88%; in the experiment with OVCAR-5 ovarian, 105%; in the experiment with OVCAR-4 ovarian, 86.7%; in the experiment with SK-OV-3 ovarian, 99.4%. Also, the growth in the experiment on IGROV1 ovarian is 63.9%; with OVCAR-3 ovarian, 66%; in the experiment on HS 578T breast, 93.1%; in the experiment on NCI/ADR-RES ovarian, 87.5%; in the experiment with T-47D breast it was 76.7%; with BT-549 breast, 96.7%. Besides, the growth in the experiment on MDA-MB-435 melanoma was 101%; in the experiment on SW-620 colon, 103%; with MCF7 breast, 73.8%; with HCT-116 colon it was 89.4%; in the experiment with KM12 colon it was 103%.

`OCc1c(-c2ccccc2)nc2sccn12`: the growth with SR leukemia is 103%; with RPMI-8226 leukemia, 111%; in the experiment on OVCAR-8 ovarian it was 67.5%; in the experiment on OVCAR-5 ovarian, 109%; in the experiment with OVCAR-4 ovarian it was 103%; in the experiment with SK-OV-3 ovarian, 110%. Further, the growth is 88.2% with IGROV1 ovarian; 116% in the experiment on OVCAR-3 ovarian; 77.7% with HS 578T breast; 105% with NCI/ADR-RES ovarian; 104% in the experiment with T-47D breast; 59.3% with BT-549 breast. The growth in the experiment on MDA-MB-435 melanoma was 114%; with SW-620 colon, 98.3%; in the experiment with MCF7 breast it was 103%; in the experiment on HCT-116 colon, 104%; in the experiment with KM12 colon, 97.6%.

As for `COc1cc(C(=O)N2CCN(C(=O)c3ccco3)CC2)c(N)cc1OCc1ccccc1`, the growth was 86.5% with SR leukemia; 71.9% in the experiment on RPMI-8226 leukemia; 99.8% with OVCAR-8 ovarian; 107% in the experiment on OVCAR-5 ovarian; 92.9% in the experiment on OVCAR-4 ovarian; 113% with SK-OV-3 ovarian. In addition, the growth in the experiment with IGROV1 ovarian is -5.4% (active); in the experiment with OVCAR-3 ovarian it was 105%; in the experiment on HS 578T breast, 91.9%; in the experiment on NCI/ADR-RES ovarian it was 102%; with T-47D breast it was 97.1%; with BT-549 breast, 105%. Besides, the growth with MDA-MB-435 melanoma was 113%; with SW-620 colon, 105%; with HCT-116 colon it was 93.3%; in the experiment with HCC-2998 colon it was 125%; in the experiment with KM12 colon, 103%.
